In ChEMBL document CHEMBL3988442, “University of Dundee, Small-Polar-MMV Screening Library” (2021):
Screen size: about 53,000 compounds; about 900 (1.7%) showed an effect of 50% or more. Many of the other results were omitted from the sample, so strong results are more common in it than they were.

test system: Mycobacterium tuberculosis; assay: Cornell - Phenotypic assay to identify agents that inhibit growth of Mycobacterium tuberculosis; type: functional; set-up: scale not given: direction of the effect not stated beside the values; conditions: 10 mM as filed; unlikely as a test dose

SMILES | Percent Effect [%]
Cc1ccc(C2CN(Cc3cccc4[nH]ccc34)CCO2)nc1 (centres undefined) | -22.89
Cc1ccc([C@]2(O)CC[C@H]3CN(Cc4cc(C)c(O)c(C)c4)C[C@H]32)nc1.O=C(O)CC(O)(CC(=O)O)C(=O)O | 50.31
O=C(NCC(O)c1ccsc1)Nc1cccs1 (centres undefined) | 98.83
O=C(Nc1ccccn1)C1CCN(C(=O)COc2ccccc2F)C1 (centres undefined) | -42.88
CC1c2ccc(F)cc2CCN1C(=O)c1[nH]c(=O)[nH]c(=O)c1N (centres undefined) | 102.4
Cc1cc(-c2cc(F)ccc2C(=O)O)nc(C2CCCN(C)C2)n1 (centres undefined) | 0.614
COCc1nc2cc(NCc3ncc[nH]3)ccc2o1 | 107.7
CC(C)CN1C(=O)CC(N2CCN(c3ccc(F)cc3)CC2)C1=O (centres undefined) | 12.43
Cl.N[C@@H](Cc1ccccc1)c1nnc(S(=O)(=O)Cc2ccc(Cl)cc2)o1 | -9.825
O=C(NCc1ccc(OCC2CC2)nc1)C1COc2ccccc2O1 (centres undefined) | 16.73
COCc1nn(Cc2ccc(Cl)s2)c(=O)o1 | -31.25
Cl.O=S(=O)(N1CCCC1)N1CC[C@H](c2ccccc2)[C@H]2NCCCC[C@H]21 | -130.5
Cc1cccc(CN2CCC(Cc3ccccc3F)CC2)n1 | 56.1
COc1ccc(CNC(C)c2ccc(Cl)cc2)c(OC)c1OC (centres undefined) | 4.187
COc1c(C)cnc(CN(C)C(=O)c2cccc(NC(N)=O)c2)c1C | 25.72
Cn1cc(CN2CCc3nc4sccc4c(=O)n3CC2)cn1 | -10.08
COc1cccc(CN2CCCCCC2c2cccs2)c1OC (centres undefined) | 35.04
CCn1nccc1CN(C)c1nc(N)nc2c1nc(C)n2C | -2.939
Cc1nc[nH]c1CN1CCN(C(=O)C2(C)CC2)[C@H]2CS(=O)(=O)C[C@H]21 | 10.63
COCc1cccc(NC(=O)N(C)Cc2ncc(C)c(OC)c2C)c1 | -1.951
CC(=O)Nc1ccc(F)c(S(=O)(=O)NC(C)(C)C)c1 | 40.62
CC(=O)N1CCCC(c2ccc(C(=O)NC3CCCC3)cn2)C1 (centres undefined) | -27.02
CCOC(=O)Cn1ccc(NC(=O)Cc2ccccc2F)n1 | 99.82

SMILES | Percent Effect [%]
Cc1ccc(N2CCN(c3ccccc3C)CC2C)nn1 (centres undefined) | 29.54
Cc1nc(N2CCOCC2)nc(C)c1NS(=O)(=O)c1ccccc1 | 18.03
CC1CCCCN1C(=O)c1ccc(=O)[nH]n1 (centres undefined) | -37.74
O=C(CCCOCc1ccccc1)N1CCCC(c2ncc[nH]2)C1 (centres undefined) | 18.83
CC(C)c1noc(C[S+]([O-])CC(=O)Nc2ccc(F)c(F)c2)n1 (centres undefined) | 60.65
CCC(=O)N1CCC(c2nc(N3CCCCC3)ncc2S(C)(=O)=O)CC1 | 49.28
CN(C)C(=O)CN1CCN(c2cc(N3CCCC3CO)ncn2)CC1 (centres undefined) | 1.672
COc1ccc(CN2CCC3(CCCN(C)C3=O)C2)c(Cl)c1OC (centres undefined) | 41.14
c1ccc(-c2nc(CNCCn3cccn3)cs2)cc1 | 46.8
Cc1cccc(SC2CCN(C(=O)CCCn3cnnn3)CC2)c1 | 50.26
CCC(Nc1nc(C(C)C)nc2c1cnn2C)c1ccc(O)cc1 (centres undefined) | 1.347
CSCCC1c2nc[nH]c2CCN1Cc1ccccc1C(F)(F)F (centres undefined) | 2.921
Cc1csc(C(Cc2ccsc2)NC(=O)CN(C)Cc2ccccn2)n1.Cl (centres undefined) | 68.23
CCCOC1CCCN(Cc2nc(-c3ccc(F)cc3F)oc2C)C1 (centres undefined) | 18.51
CC(=O)N1CCC(c2nccnc2CNC(=O)c2cc[nH]n2)CC1 | -11.98
COc1ccccc1C(O)CNCc1c(C(C)C)nn(C)c1N(C)C (centres undefined) | 50.62
CC(C)c1cc(C(=O)N2CCN(c3ccc(F)c(Cl)c3)CC2)n(C)n1 | 54.92
Cc1ncc(CN(C)C)c(C2CCCN2c2ncccn2)n1 (centres undefined) | 3.651
COCCN1C[C@H]2CCN(C(=O)c3cc(C)on3)CC[C@H]2S1(=O)=O | -32.34
Cc1cccc(=O)n1CCC(=O)N1CC[C@@](O)(C2CCC2)[C@H](C)C1 | 13.12
Cn1cc(Br)c(C(=O)NCCn2cc(Br)cn2)n1 | 8.473
CC(C)(C)c1csc(CCNC(=O)C(c2ccccc2)n2cnnn2)n1 (centres undefined) | 11.39
CN(CCC(F)(F)F)Cc1nc2ccccc2c(=O)[nH]1 | 7.133

SMILES | Percent Effect [%]
OCCNc1nc(NCCc2ccccc2)nc2nccnc12 | 11.82
Cc1ccccc1N1CCN(c2cc(N(C)C)ncn2)C(C)C1 (centres undefined) | 75.02
COc1cccc(S(=O)(=O)NC(=O)CCC2CCCC2)c1 | 12.89
CCC1CN(CCNS(C)(=O)=O)c2ccccc2O1 (centres undefined) | 23.74
Cc1ccc(NC(=O)CNc2ccccc2C(N)=O)c(C)c1 | -11.67
O=C(O)C(F)(F)F.O=C(O)C(F)(F)F.c1cncc(OC[C@@]23CCC[C@@H]2CN(CC2CCOCC2)C3)c1 | -8.459
CCc1cc(NCCS(=O)(=O)N(C)C)nc(N2CCOCC2)n1 | 22.77
O=S(=O)(Nc1cnc(N2CCOCC2)nc1)c1ccc(Cl)cc1 | -17.06
Cn1ncc2c(N3CCN(CCO)CC3)nc(C3CCCC3)nc21 | 32.14
COc1cccc2c3c(c(=O)[nH]c12)CCC(C)(C)O3 | 14.12
NC(=O)c1ccc(NC(=O)Cn2cc(I)cn2)cc1 | 12.21
Cc1[nH]ncc1CCCNC(=O)Nc1ccccc1 | -14.63
COCCN1CCCC(c2ncc(C(=O)N3CCOCC3)c(C)n2)C1 (centres undefined) | -5.414
COc1ccc(-n2c(SC)nc(O)c(Cc3ccccc3)c2=O)cc1 | 13.52
CN(C)S(=O)(=O)N1CCOC(c2cccc(-c3cncnc3)n2)C1 (centres undefined) | 50.13
CN(C)CC(=O)N1CCCC1c1ccccn1 (centres undefined) | -4.262
O=C1CC(c2ccsc2)c2sc(C(=O)O)c(-c3ccc(F)cc3)c2N1 (centres undefined) | 105.2
O=C(c1ccco1)N1CCC(n2nc(-c3ccco3)ccc2=O)CC1 | 11.6
Cc1cnn(CCNCc2nnc(C3CC3)o2)c1 | -12.52
COCCNC(=O)[C@H]1C[C@@H]2CCN(c3ccncn3)C[C@H]2O1.O=C(O)C(F)(F)F | 26.18
Cc1cc(C)c2c(N3CCN(C(=O)N4CCOCC4)CC3)ncnc2n1 | -18.35
O=C(Nc1cnn(Cc2ccc(Cl)cc2)c1)N[C@@H]1C=C[C@H](CO)C1 | 24.39
CC(C)N(C)S(=O)(=O)N(Cc1cccs1)Cc1cccs1 | 53.57
